High-throughput results from PubChem.
BoNT F protease: inhibitors of Botulinum neurotoxin F light chain protease. inhibition, % at 10 µM. hit rate 0.22% among 360,000. Multiplex microsphere protease cleavage assay, flow cytometry; in the data active = inhibition above about 35%, passing the limit was not always enough; inconclusive = no clear call, values can overlap the other calls; note: plate controls were buffer without enzyme for full effect and enzyme alone for no effect
Vc quorum ag: quorum light induction in luxS cqsA deficient V. cholerae. V. cholerae BH1578 lux reporter, luminescence, 6 h. AID 588436. hit rate 0.16% among 350,000. activation, % at 18.7 µM; in the data active = activation mostly above about 9.7%, no sharp cut-off; inconclusive = no clear call, values can overlap the other calls; inactive = mostly below about 3.7%
Anthrax LF prot: anthrax lethal factor protease inhibition | P15917 | multiplex microsphere protease cleavage assay, LF | inhibition, % at 10 µM | hit rate 0.12% among 360,000 | AID 588501; note: plate controls were buffer without enzyme for full effect and enzyme alone for no effect
Target sequence (P15917 whole entry, looked up): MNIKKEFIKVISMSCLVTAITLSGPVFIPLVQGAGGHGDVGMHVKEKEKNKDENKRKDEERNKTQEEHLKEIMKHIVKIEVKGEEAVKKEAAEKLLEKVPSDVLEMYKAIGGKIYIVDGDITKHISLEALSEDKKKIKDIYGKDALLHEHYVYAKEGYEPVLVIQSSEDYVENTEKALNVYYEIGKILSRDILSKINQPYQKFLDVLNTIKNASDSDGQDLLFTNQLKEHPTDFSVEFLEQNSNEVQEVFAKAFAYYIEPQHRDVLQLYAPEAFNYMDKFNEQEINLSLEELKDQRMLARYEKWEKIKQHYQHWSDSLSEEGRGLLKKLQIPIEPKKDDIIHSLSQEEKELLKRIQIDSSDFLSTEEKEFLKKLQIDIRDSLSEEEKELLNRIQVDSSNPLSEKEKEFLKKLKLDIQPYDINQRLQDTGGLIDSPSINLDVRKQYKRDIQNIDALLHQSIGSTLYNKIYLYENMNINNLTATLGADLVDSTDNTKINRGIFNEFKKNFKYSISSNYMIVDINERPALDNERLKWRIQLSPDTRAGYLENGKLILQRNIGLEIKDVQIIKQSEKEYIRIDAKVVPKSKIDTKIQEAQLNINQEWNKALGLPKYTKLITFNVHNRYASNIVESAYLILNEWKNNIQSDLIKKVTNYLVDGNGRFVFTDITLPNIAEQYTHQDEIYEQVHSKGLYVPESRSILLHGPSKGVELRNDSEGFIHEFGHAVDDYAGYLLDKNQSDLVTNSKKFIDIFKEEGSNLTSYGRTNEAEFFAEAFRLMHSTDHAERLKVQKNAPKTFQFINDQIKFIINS
Bead autofluor: counter-screen for toxin protease inhibitors: compound fluorescence. fluorescence intensity (no concentration beside the values). compound autofluorescence counterscreen, microsphere flow cytometry; stronger effect = higher value. hit rate 3.1% among 360,000; in the data active = fluorescence intensity above about 16000; inconclusive = no clear call, values can overlap the other calls
BoNT A protease: inhibitors of Botulinum neurotoxin A light chain protease; multiplex microsphere protease substrate cleavage, flow cytometry; inhibition, % at 10 µM; hit rate 0.17% among 360,000; AID 588499; note: plate controls were buffer without enzyme for full effect and enzyme alone for no effect
BJeLR viability: kills HRASV12-expressing BJeLR cells; inhibition, % (no concentration beside the values); hit rate 0.17% among 300,000; BJeLR (HRASV12) viability, CellTiter-Glo ATP luminescence, 48 h; in the data active = inhibition above about 50%; inconclusive = no clear call, values can overlap the other calls
* = called active by the depositor; i = inactive; ? = inconclusive; / = not tested or not shown. The list is not random: actives were taken first. Their share in the collection is about 3.7%. Cut-off read from the data, not from the text of the source, unless noted: active = inhibition above about 30%; inconclusive = no clear call, values can overlap the other calls; inactive = below that.

SMILES | BoNT F protease | Vc quorum ag | Anthrax LF prot | Bead autofluor | BoNT A protease | BJeLR viability
COc1ccc(S(=O)(=O)Nc2ccc3c(c2)C(=O)N([C@H](C)CO)C[C@H](C)[C@@H](CN(C)C(=O)Nc2c(C)noc2C)O3)cc1 | 2.9 | i | -4.1 | 4225 | 0.4 | /
CCCCN(CCCC)CCCNC(=O)CC1Oc2ccc(C)cc2NC1=O (stereo not given) | -6.5 | -0.2 | -2.4 | 23832* | -4.7 | 0.6
O=C1C=C(c2ccccc2)C[C@H](c2cccs2)[C@H]1n1nnc([N+](=O)[O-])n1 | -2.5 | -0.3 | -2.1 | 2333 | 0.2 | 62.2*
CCc1nc2ccc(C(=O)Nc3ccc(OC)c(OC)c3)cn2c1N(C)CCC(C)C | -5.4 | i | -10.6 | 2776 | -0.3 | /
Cc1ccc(OCCNc2ccc(S(=O)(=O)N3CCCC3)cn2)cc1 | -7.4 | 0.6 | ? | 7214 | -4.2 | /
Cc1ccc(S(=O)(=O)CNC(=S)c2ccc3ccccc3c2)cc1 | 0.9 | i | -1.1 | 22964* | ? | 4.1
Cc1nnc(SCC(=O)N2CCOCC2)s1 | 1.3 | i | -1.1 | 19625* | ? | 5.6
COc1ccc(-c2sc3ccccc3c2-c2cc(OC)ccc2C=O)cc1 | 7.5 | / | -3.9 | 5534 | 1.0 | /
O=C(Nc1ccc2c(c1)OCO2)c1ccc(CN2CCOCC2)cc1 | -12.6 | -0.5 | -4.3 | 8309 | -0.3 | 0.4
O=C(NC(Nc1ncc(S(=O)(=O)c2ccc([N+](=O)[O-])cc2)s1)(C(F)(F)F)C(F)(F)F)c1ccc(Cl)cc1 | 1.7 | -0.2 | -3.5 | 3998 | 0.4 | 70.3*
COc1cccc(-c2ccc3c(c2)O[C@H](CN(C)C(=O)c2ccccc2F)[C@H](C)CN([C@H](C)CO)S3(=O)=O)c1 | 0.8 | -0.3 | -6.1 | 3610 | 0.0 | /
O=NN(Cc1cccnc1)C(=O)NC1CCCCC1 | -10.1 | / | 2.2 | 6559 | -0.8 | /
Cc1ccc2[nH]c(=O)c(C(c3nnnn3C(C)(C)C)N3CCN(C(=O)c4ccco4)CC3)cc2c1 (stereo not given) | -1.2 | i | 2.8 | 10855 | 1.0 | 2.9
O=C(Nc1ccc(CN2CCCCC2)cc1)c1ccc2c(c1)OCO2 | -0.7 | i | 0.9 | 20600* | -0.2 | -1.1
Cc1ccccc1C(=O)NCCN1CCC(n2c(=O)[nH]c3ccccc32)CC1 | -2.0 | / | 0.2 | 6098 | 0.7 | /
CCOC1(C(F)(F)F)NC(=O)N(Cc2ccc(OC)cc2)C1=O (stereo not given) | -0.5 | i | -7.7 | 19545* | 0.0 | -5.1
COc1cccc(S(=O)(=O)Nc2ccc3sc(C)nc3c2)c1 | -3.2 | -0.9 | -3.0 | 16651* | -0.2 | -10.2
COc1ccc(OCC(=O)N2CCN(C(=O)c3ccccc3)CC2)cc1 | -13.5 | 15.8 | -0.8 | 2863 | -0.4 | 1.6
CCCSC1=C(C#N)C(c2ccc(Cl)cc2Cl)CC(=O)N1 (stereo not given) | -4.8 | -0.9 | -1.4 | 24553* | -3.0 | -3.0
COCCn1c(C)cc2c(c1=O)C(c1ccco1)C(C#N)=C(N)O2 (stereo not given) | 1.8 | 0.0 | -6.7 | 21595* | 1.6 | -4.6
C=C(C)C(=O)Oc1ccc(N=Nc2ccc(C)cc2)ccc1=O | -17.6 | -4.0 | -15.4 | 3188 | 1.3 | /
COc1ccc(C2C(C(=O)c3cccs3)=C(O)C(=O)N2c2nnc(C)s2)cc1OC (stereo not given) | 5.2 | i | 6.6 | 7571 | 2.0 | -5.7
O=C(CCCCCN1C(=O)c2ccccc2C1=O)Nc1nccs1 | 2.4 | i | 0.7 | 21980* | 1.9 | /
CCOc1ccccc1NC(=O)CC1NCCNC1=O (stereo not given) | 6.9 | i | -13.9 | 18163* | 3.7 | -2.8
CC(CNC(=O)CC[C@H]1O[C@@H](n2cnc3c(NC(=O)c4ccccc4)ncnc32)[C@H](O)[C@@H]1O)c1ccccc1 (stereo not given in full) | -13.5 | / | -9.9 | 4343 | -1.0 | /
SMILES | BoNT F protease | Vc quorum ag | Anthrax LF prot | Bead autofluor | BoNT A protease | BJeLR viability
O=C(Cn1ccc2ccccc2c1=O)NCCC(=O)Nc1ccc2c(c1)OCCO2 | -1.8 | i | -5.6 | 20380* | ? | 7.4
CC(C)C12CN3CCN(CC(C3)C1O)C2 (stereo not given) | -4.8 | -1.4 | -2.0 | 16737* | -1.9 | 2.7
CCOC(=O)N1CCN(C(=O)CCc2ccc(S(=O)(=O)NCCc3ccccc3)cc2)CC1 | 4.8 | -0.4 | -5.0 | 22791* | 1.8 | 2.9
CCOc1ccccc1C1CC(=O)NC(SCC)=C1C#N (stereo not given) | -3.7 | i | -3.6 | 13272 | -0.9 | 10.9
COC(=O)CSc1nc(C)cc(Oc2ccccc2)n1 | -1.4 | -0.3 | -2.1 | 5956 | -0.9 | -6.9
Cc1ccc2nc(SCCC#N)nc(C)c2c1 | 12.9 | i | 1.1 | 4543 | 1.0 | 8.2
CCCNC(=O)C1(C)CCCN(Cc2ccc(-c3ccccn3)cc2)C1 (stereo not given) | -10.7 | 0.1 | 2.9 | 3015 | -0.5 | /
CC(=O)Nc1ccc(C(=O)Cn2nnc3ccccc3c2=O)cc1 | 2.4 | i | -2.2 | 18940* | 3.4 | -5.6
COC(=O)c1ccccc1NC(=S)NC(=O)COc1ccccc1 | 5.2 | i | 0.1 | 2629 | 0.2 | 7.8
CNc1ccc2ncc(-c3ccccc3NC(C)=O)n2n1 | 1.9 | i | -11.1 | 3987 | 0.1 | /
COc1cccc(NC(C)C(=O)N2CC(C)OC(C)C2)c1 (stereo not given) | 3.3 | -0.2 | -2.3 | 23137* | ? | 0.1
Cc1cccc(-n2nnnc2SCC(=O)c2cc(C)n(CC3CCCO3)c2C)c1 (stereo not given) | -34.9 | -3.1 | -7.3 | 4434 | -0.2 | 1.9
O=C(Nc1ccc2c(c1)OCCO2)C1CCN(S(=O)(=O)c2ccc3c(c2)OCCO3)CC1 | -1.9 | -2.6 | -0.9 | 21484* | 2.3 | -4.8
CCCCNC(=O)c1ccc(CS(=O)(=O)c2ccc(OC)cc2)o1 | -0.2 | 0.9 | -3.3 | 6257 | -0.1 | -6.5
COc1ccc(Cc2nc(-c3ccccc3)no2)cc1 | -3.9 | -0.7 | -1.8 | 21271* | -2.1 | 1.0
CCC(=O)Nc1sc2c(c1C(N)=O)CCC2 | 0.3 | i | -5.9 | 23030* | 1.3 | 9.1
COC(=O)[C@H]1C[C@@]2(O)CN(S(=O)(=O)c3ccc(C)cc3)C[C@@]2(OC(=O)NCc2ccco2)C[C@H]1C(=O)OC | -7.2 | -0.6 | -3.5 | 3781 | -0.4 | /
CC1=C(C(=O)N2CCC3(CC2)OCCO3)C2(CCC(C)CC2)OC1=O (stereo not given) | 1.2 | i | -0.7 | 21647* | ? | -7.3
COc1ccccc1C(C)Nc1nc(-c2cccnc2)nc2ccccc12 (stereo not given) | 2.2 | 4.4 | -4.0 | 4177 | -0.4 | -6.2
CCOC(=O)Cc1csc(NC(=O)c2ccoc2C)n1 | -1.4 | 0.0 | -1.3 | 23823* | -2.2 | /
CC1=CC(C)(C)N2C(=O)C3(C(C#N)=C(N)Oc4cc(O)ccc43)c3c(C)c(C)cc1c32 (stereo not given) | -1.9 | -0.2 | -1.5 | 23874* | -1.8 | -6.1
O=C(c1cccnc1)N1CCN(S(=O)(=O)c2ccc3ccccc3c2)CC1 | 1.1 | -5.3 | -7.0 | 16645* | 0.1 | -3.1
